This is a sample that favours compounds with a hit; in the whole collection about 3.5% have one here.
Pf apPOL block: Pf-apPOL DNA polymerase inhibition | Recombinant Pf-apPOL, molecular beacon fluorescence, 1.5 h | inhibition, % at 10 µM | 210,000 compounds, 0.25% hits | AID 1794808
mHTT CaM bind: mHTT-calmodulin interaction abrogation. inhibition, % at 15 µM. P42858. AlphaScreen His-mHTT/GST-CaM binding, luminescence. 190,000 compounds, 3.6% hits. AID 1671202;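 also: 0% = both proteins with DMSO and 100% = one protein alone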
Target sequence (P42858 whole entry, looked up, stated change not applied): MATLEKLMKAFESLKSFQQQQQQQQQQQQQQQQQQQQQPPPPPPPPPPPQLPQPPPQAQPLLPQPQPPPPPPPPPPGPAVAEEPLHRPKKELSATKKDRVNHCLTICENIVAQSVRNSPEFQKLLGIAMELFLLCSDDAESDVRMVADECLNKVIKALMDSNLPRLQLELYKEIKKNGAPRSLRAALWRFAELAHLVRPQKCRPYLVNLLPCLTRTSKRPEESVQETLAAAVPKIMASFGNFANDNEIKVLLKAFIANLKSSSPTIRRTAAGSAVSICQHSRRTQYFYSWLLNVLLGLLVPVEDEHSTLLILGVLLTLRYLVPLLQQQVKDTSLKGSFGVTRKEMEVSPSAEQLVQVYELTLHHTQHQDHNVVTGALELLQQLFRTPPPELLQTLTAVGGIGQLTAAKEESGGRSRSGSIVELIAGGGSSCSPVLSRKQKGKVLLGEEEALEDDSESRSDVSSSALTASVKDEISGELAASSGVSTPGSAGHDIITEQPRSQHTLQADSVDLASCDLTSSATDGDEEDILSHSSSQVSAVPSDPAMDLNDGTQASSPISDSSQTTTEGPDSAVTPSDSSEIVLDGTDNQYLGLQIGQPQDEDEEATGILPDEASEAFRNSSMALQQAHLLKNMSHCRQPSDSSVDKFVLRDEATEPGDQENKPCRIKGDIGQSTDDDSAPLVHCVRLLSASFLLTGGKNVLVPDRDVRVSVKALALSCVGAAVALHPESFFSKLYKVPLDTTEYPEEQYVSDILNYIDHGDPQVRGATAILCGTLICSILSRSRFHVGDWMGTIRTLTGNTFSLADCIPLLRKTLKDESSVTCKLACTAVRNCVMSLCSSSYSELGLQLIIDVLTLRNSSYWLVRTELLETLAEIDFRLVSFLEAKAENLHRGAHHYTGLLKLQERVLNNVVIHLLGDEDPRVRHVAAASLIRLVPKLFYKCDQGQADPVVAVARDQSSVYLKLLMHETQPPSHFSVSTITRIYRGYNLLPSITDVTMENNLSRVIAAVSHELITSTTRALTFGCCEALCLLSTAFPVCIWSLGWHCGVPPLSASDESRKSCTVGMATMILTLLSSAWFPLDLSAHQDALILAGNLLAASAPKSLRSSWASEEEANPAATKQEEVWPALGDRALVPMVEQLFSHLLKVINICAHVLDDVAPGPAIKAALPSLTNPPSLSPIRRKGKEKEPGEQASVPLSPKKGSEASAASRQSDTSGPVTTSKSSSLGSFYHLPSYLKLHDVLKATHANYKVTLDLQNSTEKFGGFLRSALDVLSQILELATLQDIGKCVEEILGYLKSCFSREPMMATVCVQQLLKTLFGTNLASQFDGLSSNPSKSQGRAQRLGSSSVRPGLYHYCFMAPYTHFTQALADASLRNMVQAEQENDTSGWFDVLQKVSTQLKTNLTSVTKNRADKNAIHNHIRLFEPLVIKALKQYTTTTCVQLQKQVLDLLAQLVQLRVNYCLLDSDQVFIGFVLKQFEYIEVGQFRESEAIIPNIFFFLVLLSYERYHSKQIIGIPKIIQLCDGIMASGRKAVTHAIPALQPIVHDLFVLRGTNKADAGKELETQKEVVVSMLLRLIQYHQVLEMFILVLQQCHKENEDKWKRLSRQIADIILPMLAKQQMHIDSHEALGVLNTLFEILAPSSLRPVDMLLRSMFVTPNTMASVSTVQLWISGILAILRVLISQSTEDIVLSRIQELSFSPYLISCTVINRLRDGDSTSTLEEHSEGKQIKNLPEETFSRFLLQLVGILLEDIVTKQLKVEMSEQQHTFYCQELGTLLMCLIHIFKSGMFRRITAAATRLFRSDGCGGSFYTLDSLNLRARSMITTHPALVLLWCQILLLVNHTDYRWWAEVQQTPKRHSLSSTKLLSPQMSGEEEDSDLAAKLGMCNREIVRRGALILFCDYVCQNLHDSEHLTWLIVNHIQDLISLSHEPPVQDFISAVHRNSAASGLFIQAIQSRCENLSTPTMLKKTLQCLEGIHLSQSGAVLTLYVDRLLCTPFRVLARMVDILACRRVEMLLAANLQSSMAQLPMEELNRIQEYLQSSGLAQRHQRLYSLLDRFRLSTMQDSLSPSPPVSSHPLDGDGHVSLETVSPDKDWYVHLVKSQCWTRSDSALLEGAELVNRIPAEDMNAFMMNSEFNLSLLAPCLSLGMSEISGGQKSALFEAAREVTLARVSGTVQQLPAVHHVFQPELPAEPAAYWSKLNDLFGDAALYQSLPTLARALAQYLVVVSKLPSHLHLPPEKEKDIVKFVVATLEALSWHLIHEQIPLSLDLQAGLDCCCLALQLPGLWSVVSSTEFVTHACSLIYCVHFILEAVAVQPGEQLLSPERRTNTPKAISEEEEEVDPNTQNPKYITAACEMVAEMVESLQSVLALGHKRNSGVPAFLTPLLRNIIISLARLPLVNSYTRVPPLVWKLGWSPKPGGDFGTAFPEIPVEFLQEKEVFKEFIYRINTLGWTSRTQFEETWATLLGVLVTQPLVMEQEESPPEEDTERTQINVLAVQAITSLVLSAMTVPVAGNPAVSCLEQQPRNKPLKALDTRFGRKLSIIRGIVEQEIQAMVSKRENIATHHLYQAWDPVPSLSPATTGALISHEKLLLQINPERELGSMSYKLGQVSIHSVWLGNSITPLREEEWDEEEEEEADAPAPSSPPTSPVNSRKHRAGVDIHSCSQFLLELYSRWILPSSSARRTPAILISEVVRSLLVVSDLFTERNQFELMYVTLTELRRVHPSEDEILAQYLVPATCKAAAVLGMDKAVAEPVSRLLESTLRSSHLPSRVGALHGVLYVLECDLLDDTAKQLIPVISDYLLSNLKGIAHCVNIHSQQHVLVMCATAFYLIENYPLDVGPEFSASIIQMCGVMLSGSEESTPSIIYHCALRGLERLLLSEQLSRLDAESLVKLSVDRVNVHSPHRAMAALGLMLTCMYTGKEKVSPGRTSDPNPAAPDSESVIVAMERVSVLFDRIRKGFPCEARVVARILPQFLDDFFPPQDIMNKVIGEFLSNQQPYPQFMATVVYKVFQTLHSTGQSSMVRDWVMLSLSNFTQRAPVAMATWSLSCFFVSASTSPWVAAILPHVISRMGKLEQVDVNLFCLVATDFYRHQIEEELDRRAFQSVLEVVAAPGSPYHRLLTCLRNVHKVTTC
Numbers without * were called inactive; · = no result shown; ! = repeats disagree. Rule as the data show it: active = inhibition above about 50%; inactive = the rest.

SMILES	Pf apPOL block	mHTT CaM bind
CC(C)CC(=O)N1CCc2c(c(C(=O)NCc3ccc(Cl)cc3)nn2C)C1	3	66*
CCCCOc1ccc(C(=O)N(c2ccc(C)c(Cl)c2)C2C=CS(=O)(=O)C2)cc1 (centres undefined)	-2	64*
CCN(Cc1ccccc1)S(=O)(=O)c1ccc(C(=O)Nc2nnc(C)o2)cc1	-16	74*
CC(=O)N1CCN(c2nc3c(s2)CC(C(=O)NCc2cccc(F)c2)CC3)CC1 (centres undefined)	0	18
Cn1nc(COc2ccc(F)cc2)c2c1CCN(C(=O)Nc1cccc(C(F)(F)F)c1)C2	-3	59*
CC(N)=Nc1sc2c(c1C#N)CCCC2	-4	-4
O=Cc1ccc(-c2ccc([N+](=O)[O-])cc2)o1	-6	5
Clc1ccccc1C1=Nn2c(nnc2-c2ccccn2)SC1	·	9
COc1cccc(NC(=O)C2CCN(c3c(C#N)cnc4ccccc34)CC2)c1	2	2
CCOc1ccc(C2C3=C(CCCC3=O)Nc3ccc4ncccc4c32)cc1 (centres undefined)	-1	36
CCc1cccc(N=c2oc3ccccc3cc2C(=O)Nc2nccs2)c1	-3	3
CC(C)CC(NC(=O)C(C)Nc1c2ccccc2nc2ccccc12)C(=O)O (centres undefined)	-2	65*
CCCCOCC(O)C[N+]1(Cc2ccccc2)CCOCC1 (centres undefined)	-2	-5
Cc1ccc(C(=O)Nc2ccc(S(=O)(=O)O)c3cc(S(=O)(=O)O)cc(S(=O)(=O)O)c23)cc1NC(=O)c1cccc(NC(=O)Nc2cccc(C(=O)Nc3cc(C(=O)Nc4ccc(S(=O)(=O)O)c5cc(S(=O)(=O)O)cc(S(=O)(=O)O)c45)ccc3C)c2)c1	53*	·
CCc1nnc(NS(=O)(=O)c2ccc(NC(=O)c3ccc4c(c3)OCCO4)cc2)s1	0	4
CCOC(CNC(=O)c1cnn2c(C)c(Cc3ccccc3F)c(C)nc12)OCC	-10	22
CC(C)Cn1cc2c3c(cccc31)CN(C(=O)Cc1cccs1)CC2	-7	64*
Cc1ccc(OCC(=O)N2CCN(c3nc(CN4CCCCC4)cs3)CC2)cc1	1	38
O=C(NCc1ccccc1C(F)(F)F)C1CCN(c2cncnc2N2CCCC2)CC1	-1	23
COc1cc(C(CCN2CCCCC2)c2c(OC)cc(OC)c3c2OC(=O)CC3c2ccc(N(C)C)cc2)cc(OC)c1OC (centres undefined)	-9	78*
Cc1nnc2sc(SCC(=O)Nc3cccc(C(F)(F)F)c3)nn2c1=O	0	99*
O=C(NC1CCCCC1)c1ccccc1NS(=O)(=O)c1ccc(F)cc1	-9	4
CC(C)(C)N=C1Nc2ccccc2NC12CCCN(C(=O)Cc1ccccc1)C2 (centres undefined)	1	77*
O=C(Nc1nnc2ccccn12)c1cccc(C(F)(F)F)c1	-22	40
CCn1cc2c3c(cccc31)CN(C(C)=O)CC2	-3	5
SMILES	Pf apPOL block	mHTT CaM bind
O=[N+]([O-])c1ccc(N=Cc2cc3c(cc2[N+](=O)[O-])OCO3)cc1	-6	2
CSc1nnc(-c2nn(C)c3c2CN(C(=O)c2ccc(Cl)cc2)CC3)n1C	4	10
Cc1nc2c(C(=O)NC3CCCCC3C)cnn2c(C)c1Cc1ccccc1 (centres undefined)	-8	16
Cc1c(C(=O)N2CCOCC2)csc1-c1ccccc1	-1	-2
CC(C)Cn1c(=O)c(N2CCN(C(=O)c3ccsc3)CC2)nc2ccncc21	8	12
COc1ccc(C(=O)N2CCCCC2)c(OC)c1	-2	-1
NC1=NC(=O)CC(C(=O)Nc2ccc(Cl)cc2Cl)S1 (centres undefined)	7	6
Cc1ccc(NC(=O)N2CCCC2c2nc(-c3ccc(F)cc3F)no2)cc1 (centres undefined)	8	1
Cc1ccc(C2C3=C(CCCC3=O)N=C3c4ccccc4C(=O)C32)cc1 (centres undefined)	4	59*
CCN(CC)Cc1c(O)cc(C)c2c1OC(=Cc1cc3ccccc3o1)C2=O	-17	11
O=C(Nc1c2c(nn1-c1ccc(F)cc1)CSC2)c1ccc(Cl)c([N+](=O)[O-])c1	-7	6
CC(C)(C)NC(=O)c1ncn(-c2ccccc2)n1	-4	-3
CCN(CC)c1ccc(Nc2nc(-c3ccncc3)cs2)cc1	-4	85*
COc1cc(OC)c2ccc(=O)oc2c1C(CC(=O)N1CCCCC1)c1ccc2c(c1)OCO2 (centres undefined)	-6	37
O=C(C1CCCC1)N1CCC(c2cnn(-c3ccccc3)c2)CC1	-6	-13
O=C(O)c1cc([N+](=O)[O-])c(N2CCN(c3cccc(C(F)(F)F)c3)CC2)c([N+](=O)[O-])c1	84*	47
CCc1[nH]nc(-c2cccc(OC)c2)c1NC(=O)C1CCCC1	3	18
CN(C)CCNC(=O)c1ccc([N+](=O)[O-])cc1	2	-12
CCc1cccc(NC(=O)CN(C)S(=O)(=O)c2ccc(Br)s2)c1	4	-4
CC(C)(C)c1cc(CN2CCC(O)CC2)cc(C(C)(C)C)c1O	14	-4
CCCc1cc2c(=O)c(-c3ccc4c(c3)OCCCO4)c(C)oc2cc1OC	-3	0
Oc1ccc(Nc2nc(NCc3ccco3)c3ccccc3n2)cc1	-1	53*
CC(C)Cc1ccc(-c2csc(Nc3ccc4c(c3)OCO4)n2)cc1	-2	67*
Oc1ccc(N=Cc2ccc(Br)cc2)cc1	-8	64*
CC(C)c1noc(-c2cccnc2N2CCCN(C(=O)c3ccc(F)c(Cl)c3)CC2)n1	0	-2
SMILES	Pf apPOL block	mHTT CaM bind
CCN1C(=O)COc2ccc(-c3noc(-c4ccccc4C(F)(F)F)n3)cc21	-4	0
O=C1CC(c2ccccc2)CC2=C1C(c1cccc(C(F)(F)F)c1)Nc1ccccc1N2 (centres undefined)	-16	61*
O=c1oc2c(Br)c(O)c(Br)cc2s1	-6	43
CCN(CCNC(=O)c1c[nH]n2c(=O)c(Cc3ccccc3F)c(C)nc12)c1ccccc1	-23	79*
CC12CCC(C1)C(C)(C)C2OCC(O)CN1CCN(c2cccc(C(F)(F)F)c2)CC1 (centres undefined)	-1	65*
CC(C)C(=O)N(C)CC(=O)N1N=C(c2ccccc2F)CC1c1ccc(F)cc1 (centres undefined)	-2	14
COc1cccc(C(=O)N2CCC(c3noc(-c4cccc(OC)c4)n3)CC2)c1	-2	6
O=C(CC(=O)Nc1ccccc1)Nc1ccccc1	-2	-4
Cc1cc2c(=O)n(CC(=O)Nc3ccc(Br)cc3F)ccc2s1	-2	-6
Cc1cc2[nH]c(C(=O)Nc3ccc(C)c(F)c3)c(CN3CCOCC3)c2s1	23	20
CCOC(=O)N1CCc2c(sc(N)c2C(=O)Nc2cc(OC)ccc2OC)C1	-8	54*
COc1ccccc1Cc1noc(C2CN(C(=O)C(C)(C)Oc3ccc(Cl)cc3)C2)n1	-4	70*
CCc1cccc(NC(=O)Cn2nc3c(cc2=O)CC(C)CC3)c1 (centres undefined)	-5	-3
COc1ccc(C)cc1NC(=O)N1CCC2(CC1)NC(=O)c1ccc(Cl)cc1N2	-9	6
CC(C)C(=O)Nc1cccc(I)c1	8	-1
COc1ccc(CN2COc3ccc4c(c3C2)OC(=Cc2cccc(OC)c2OC)C4=O)cc1OC	-6	-3
O=C(Cc1ccsc1)N1CCCC(c2nncn2-c2ccccc2)C1 (centres undefined)	10	47
Clc1ccc(N2COc3cc4c(cc3C2)OCO4)cc1	-8	12
Cc1cc2n(n1)CCC(=O)N2CCCC(=O)NCC(C)c1ccccc1 (centres undefined)	-5	1
COc1ccc(-c2ncc3c(n2)CCN(C(=O)c2c(F)cccc2Cl)C3)cc1	-2	0
Cc1cccc(-c2nsc(SCC(=O)Nc3ccc(F)cc3F)n2)c1	-7	-12
